# Reference: PubChem BioAssay
# A number with no mark means an inactive call. The source made the active and inactive calls.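 How the source made its calls, unless noted: active means mean inhibition over 43.08%, the solvent-only control mean plus 3 SD; inactive means the rest.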
# Columns and labels:
# [1] = target: Nuclear receptor coactivator 3 (Homo sapiens) (UniProt Q9Y6Q9); test: SRC3 coactivator transcriptional activity inhibitors, confirmation, cell-based, luminescence, quadruplicate (AID 588792); settings: HEK293 GAL4-SRC3 luciferase reporter, at 3.6 µM, active compounds read high;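 further: 0% = DMSO treated cells and 100% = gossypol at 36 µM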
# Chain of Nuclear receptor coactivator 3 (Homo sapiens) (Q9Y6Q9 whole entry, looked up, the tested form may be a part): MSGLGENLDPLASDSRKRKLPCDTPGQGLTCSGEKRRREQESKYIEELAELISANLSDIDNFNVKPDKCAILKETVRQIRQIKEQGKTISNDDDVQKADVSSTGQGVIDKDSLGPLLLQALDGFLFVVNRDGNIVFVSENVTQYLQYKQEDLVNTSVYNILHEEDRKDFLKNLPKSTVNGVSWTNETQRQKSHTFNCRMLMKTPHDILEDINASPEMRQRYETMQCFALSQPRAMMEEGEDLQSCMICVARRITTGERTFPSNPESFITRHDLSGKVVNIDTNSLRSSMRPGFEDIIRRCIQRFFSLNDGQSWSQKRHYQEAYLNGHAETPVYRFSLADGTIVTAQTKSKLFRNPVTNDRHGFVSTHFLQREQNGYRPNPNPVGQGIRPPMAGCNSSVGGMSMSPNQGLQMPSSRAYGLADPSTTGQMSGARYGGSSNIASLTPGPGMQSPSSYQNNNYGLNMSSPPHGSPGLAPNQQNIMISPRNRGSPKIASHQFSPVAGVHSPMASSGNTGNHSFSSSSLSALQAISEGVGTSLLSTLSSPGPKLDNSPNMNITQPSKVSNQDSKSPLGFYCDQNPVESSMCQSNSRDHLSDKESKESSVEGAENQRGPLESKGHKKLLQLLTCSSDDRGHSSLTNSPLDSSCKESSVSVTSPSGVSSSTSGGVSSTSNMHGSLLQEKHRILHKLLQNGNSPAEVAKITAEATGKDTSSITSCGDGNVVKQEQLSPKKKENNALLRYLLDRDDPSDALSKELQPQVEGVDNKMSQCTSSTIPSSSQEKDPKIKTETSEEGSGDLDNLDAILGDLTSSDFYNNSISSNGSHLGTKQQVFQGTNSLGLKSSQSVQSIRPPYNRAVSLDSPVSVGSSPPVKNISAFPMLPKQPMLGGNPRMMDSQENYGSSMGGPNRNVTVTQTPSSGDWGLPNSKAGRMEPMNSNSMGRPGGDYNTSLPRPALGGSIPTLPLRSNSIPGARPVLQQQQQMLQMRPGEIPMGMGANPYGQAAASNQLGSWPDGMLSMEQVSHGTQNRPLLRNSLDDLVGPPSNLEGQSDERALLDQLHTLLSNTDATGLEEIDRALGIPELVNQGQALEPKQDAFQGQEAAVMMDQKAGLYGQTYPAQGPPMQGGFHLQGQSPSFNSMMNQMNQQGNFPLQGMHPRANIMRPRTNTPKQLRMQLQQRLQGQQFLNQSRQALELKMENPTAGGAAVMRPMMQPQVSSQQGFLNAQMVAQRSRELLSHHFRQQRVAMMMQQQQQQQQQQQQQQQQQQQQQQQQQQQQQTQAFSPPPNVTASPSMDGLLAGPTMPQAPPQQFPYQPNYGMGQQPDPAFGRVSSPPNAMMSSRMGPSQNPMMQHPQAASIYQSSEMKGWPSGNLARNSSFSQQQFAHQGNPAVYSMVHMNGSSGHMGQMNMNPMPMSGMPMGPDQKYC
# [2] = tested on: transactivating tegument protein VP16 (Human herpesvirus 1), Gal4-VP16 luciferase reporter; test: VP16 transactivation inhibitors, counter-screen for SRC3 inhibitor project, cell-based, luminescence, high throughput (AID 588794; in the data active means inhibition above about 30%); settings: mammalian cells, VP16-driven luciferase reporter luminescence; at 3.6 µM; active compounds read high
Compound,inhibition [1],inhibition [2]
O=C(NCc1cccs1)C1CCCN(C(=O)Nc2ccccc2)C1 (stereo unspecified),17.7%,31.9% (active)
CCOC(=O)c1ccc2nc(Nc3nc4ccc(F)cc4s3)sc2c1,15.2%,3.4%
O=C1/C(=C/c2cccnc2)SC(=S)N1C1CCS(=O)(=O)C1 (stereo unspecified),-0.1%,21%
Cc1nc(NCc2ccccn2)c2ccccc2n1,-6.68%,13.9%
COc1cc2c(C#N)c(N3CCOCC3)nc(N)c2c(N)n1,-5.11%,0.07%
CN[C@H]1CCc2cc(OC)c(OC)c(OC)c2-c2ccc(OC)c(=O)cc21,40.5%,-10.4%
COc1ccc(C(C(=O)NC2CCCCC2)N(C(=O)CCl)c2ccc(Cl)cc2)cc1 (stereo unspecified),54.1% (active),24.8%
Cc1ccc(NC(=O)C(=Cc2ccc(C(=O)O)cc2)C(=O)Nc2ccc(C)cc2C)c(C)c1,32.6%,46% (active)
CC(=O)c1cccc(NC(=O)c2cc(S(=O)(=O)N3CCOCC3)cs2)c1,2.71%,1.82%
O=C1OCCC1Sc1nnc(-c2ccc(Cl)cc2Cl)o1 (stereo unspecified),0.88%,1.16%
CCN(CC(=O)Nc1ccccc1C(F)(F)F)C(=O)c1ccc(N2C(=O)CCC2=O)cc1,-1.4%,2.68%
COc1ccccc1NS(=O)(=O)c1cc(NC(=O)c2ccc(Cl)nc2)ccc1Cl,9.43%,30.7% (active)
CSc1ncccc1C(=O)NCc1nnc2ccccn12,3.35%,-2.69%
CC1CC(C)CN(c2nc(NCc3ccco3)nc(N)c2[N+](=O)[O-])C1 (stereo unspecified),9.73%,9.4%
Cc1ccc(-n2cccn2)c(CN2CCCC(C(=O)c3sccc3C)C2)c1 (stereo unspecified),18.9%,32.1% (active)
c1ccc2c(c1)Nc1ccncc1S2,31.2%,16.4%
CCOc1ccc(N2C(=O)/C(=C/c3cc(OC)c(OC)c(OC)c3)N(CC(=O)OC)C2=S)cc1,18.9%,12.7%

Compound,inhibition [1],inhibition [2]
Cc1cc(/C=C2\SC(=S)N(C)C2=O)c(C)n1-c1cccc(O)c1,51.6% (active),38% (active)
COc1ccc(Nc2nc(-c3ccccc3)nc3ccccc23)cc1S(=O)(=O)N1CCOCC1,7.91%,1.3%
Cc1ccc(-c2c[n+]3c(n2-c2ccccc2)SCC3)cc1,8.17%,24.7%
O=C(Nc1ccc(Oc2cccnc2)nc1)c1ccc(C(F)(F)F)cc1,17.2%,37.1% (active)
O=[N+]([O-])c1ccc(S(=O)(=O)CC2CSc3nc4ccccc4n32)cc1 (stereo unspecified),15.6%,18.6%
Cc1ccc(-c2cn(-c3ccc(OC(F)F)cc3)c3[n+]2CCCCC3)cc1,3.74%,23%
COc1ccc(OC)c(Nc2nc(N)nc(CCl)n2)c1,15.4%,4.74%
CC(C)Nc1nc(Cl)nc(NNC(=O)C(C)Oc2ccccc2)n1 (stereo unspecified),-3.52%,4.03%
O=[N+]([O-])c1ccc(N=Nc2c(Cl)cc(O)cc2Cl)cc1,13.9%,66% (active)
CCOC(=O)c1c(NC(=S)N2CCN(C)CC2)sc2c1CCN(C(=O)OCC)C2,35.5%,40.1% (active)
COc1ccccc1OCC(=O)N/N=C/c1c(O)ccc2ccccc12,12.8%,22.8%
COc1cc(NC(=O)c2cc3ccccc3cc2OC)ccc1NC(=O)c1cccs1,4.37%,-1%
C=CC[C@@H](CC(=O)N(CCO)Cc1ccccc1)C(=O)N[C@@H](C)COC(=O)[C@@H](CC=C)Cc1ccc(F)cc1,5.89%,-1.92%
Cc1ccc(C(=O)OCC(=O)Nc2sccc2C(N)=O)cc1NC(=O)c1ccco1,18.4%,11.5%
CCCCCCSc1ccc([C@H]2N[C@@](CC(C)C)(C(=O)OC)[C@H]3C(=O)N(C)C(=O)[C@@H]23)cc1OC,4.49%,-10.5%
Cc1nc(SCC(=O)NNC(=O)c2ccc(F)cc2)c2ccccc2n1,-5.28%,-10.9%
